# NS1 inh: blocks influenza NS1 protein function; Potency, µM (series often up to 46.1 µM), for inactives: at the highest dose activity, positive = more growth; 270,000 compounds, 0.4% hits; AID 2326; calls by dose curve; further: potency means the concentration at half of the fitted maximal effect; actives are rising curves; nearly all actives have a fitted effect of over 50% in size
#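 Recovery from NS1-induced slow growth read by OD600 in budding yeast switched to galactose assay medium (pH 6.0, -URA) at 1:100 dilution. Compound 23 nl per well; the matching strain lacking NS1 serves as control.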
# Shiga toxin inh: inhibitors of Shiga toxin in Vero cells; Vero cells, Shiga toxin protein synthesis inhibition reporter; inhibition, % at 38.7 µM; 290,000 compounds, 9.2% hits; in the data active means inhibition mostly above about 28%, no sharp cut-off; inactive means mostly below about 43%; further: 0% is about no effect
# Pf growth 48h: inhibits P. falciparum growth in the first generation, 48 h. Potency, µM (series often up to 28.7 µM), for the others: at the top dose activity change, negative = inhibition, most hits filed as inhibitors. 310,000 compounds, 5.9% hits. P. falciparum luciferase growth in erythrocytes, 48 h; further: potency means the concentration at half of the fitted maximal effect; on the % scale 0 is the no-effect control and ±100 the full control effect
#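 In quantitative HTS format, infected erythrocytes bearing luciferase-reporter parasites were treated for a single generation at 37 C. Luminescence after adding detection reagent served as the growth measure.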
# Pf growth 96h: P. falciparum growth inhibition at 96 hour, primary screen for plastid delayed-death inhibitors; P. falciparum luciferase reporter growth, 96 h; Potency, µM (top dose mostly 28.7 µM), for inactives: top-dose activity change, negative = inhibition, hits mostly inhibitors; 320,000 compounds, 6.9% hits; AID 504834; further: potency means the concentration at half of the fitted maximal effect; on the % scale 0 is the no-effect control and ±100 the full control effect
#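 Plates of compound plus infected erythrocytes (2% hematocrit, 0.05% parasitemia final) incubate 96 hours, 37 C, 5% CO2. Detection reagent added; reduced luminescence from the parasites' luciferase reporter flags inhibition.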
# FBPA Giardia inh: blocks Giardia fructose-bisphosphate aldolase activity | Potency, µM (top dose mostly 59.6 µM), inactives show at the highest dose activity, negative = inhibition, most hits filed as inhibitors | 290,000 compounds, 0.71% hits | purified Giardia FBPA | AID 2451 | A8B2U2; further: potency means the concentration at half of the fitted maximal effect; on the % scale 0 is the no-effect control and ±100 the full control effect; nearly all actives have a fitted effect of over 55% in size
# Target sequence (A8B2U2 whole entry, looked up): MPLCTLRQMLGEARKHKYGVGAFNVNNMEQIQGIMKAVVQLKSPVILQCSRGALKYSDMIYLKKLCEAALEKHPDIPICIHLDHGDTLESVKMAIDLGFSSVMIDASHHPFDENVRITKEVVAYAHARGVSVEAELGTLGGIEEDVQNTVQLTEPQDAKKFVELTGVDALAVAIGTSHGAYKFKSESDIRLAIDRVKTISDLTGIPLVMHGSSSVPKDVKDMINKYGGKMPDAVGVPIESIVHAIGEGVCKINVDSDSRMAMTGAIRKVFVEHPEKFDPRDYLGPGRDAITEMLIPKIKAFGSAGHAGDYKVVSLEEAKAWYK
#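 40 nM FBPA preincubated 10 min at RT with compound (up to 57.5 uM final), then substrate plus GAPDH/TPI/NAD/arsenate coupling and diaphorase/resazurin added. Fluorescence read after 20 min at RT, 525/598 nm.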
# Cycloheximide cs: affects cycloheximide protein synthesis inhibition readout, counter-screen. cell reporter, cycloheximide protein synthesis inhibition counterscreen. max response, %. 300,000 compounds, 12% hits; in the data active means max response mostly above about 13%, no sharp cut-off; inactive means mostly below about 14%; further: read at 38.3 µM for the half of the compounds with a filed dose; 0% is about no effect
# The depositor's hits bear a star; ? = inconclusive; / = not tested or not shown; + = active, no number; [ ] = dose if it differs, or a comment. An excerpt weighted towards active compounds, which were near 21% of everything screened. Unless noted, the call rests on the fitted dose curve; in most records, active means well fitted curve in the direction sought with a large enough effect; inconclusive means small, poorly fitted or top-dose-only effect, or another doubt; inactive means no such curve, though single readings can be large; an effect the other way counts as inactive or inconclusive.
SMILES,NS1 inh,Shiga toxin inh,Pf growth 48h,Pf growth 96h,FBPA Giardia inh,Cycloheximide cs
O=C(Nc1ccccc1-c1nc2ccccc2s1)c1cccnc1Cl,1.0%,26.6,12.2%,20.0%,15.4%,-1.8
CCCCc1nc2c(c3c1C[C@H](C)OC3)CN(S(=O)(=O)CCCC)CC2,/,/,/,/,4.7%[12.9 µM],/
CCOc1ccccc1N1CCN(Cc2cnc(-c3ccccc3)[nH]2)CC1,-4.7%,-1.2,13.1µM*,9.28µM*,0.7%,-1.0
O=C(c1cc(-c2ccc(Br)cc2)on1)N1CCCCCC1,1.1%,80.0*,220.6%,-15.9%,11.7%,35.0*
O=C(Nc1ccc2[nH]ccc2c1)c1ccc(F)cc1,1.5%,15.9,165.5%,471.2%,-4.0%,13.4*
O=C(NCC1CCCO1)c1cc2nc(-c3ccco3)cc(C(F)(F)Cl)n2n1 (stereo unspecified),-3.4%,16.3,-11.5%,48.2%,-14.5%,-3.7
Cc1ccc(Cc2cnc(NC(=O)C3=NCCN3)s2)cc1,4.4%,40.1,21.0%,59.4%,?,4.3
O=C(/C=C/c1ccc(Cl)cc1)OCC(=O)c1ccc[nH]1,/,/,36.3%,38.8%,/,/
Cc1cc(OCC(=O)O/N=C(\N)c2ccccc2)cc(C)c1Cl,9.4%,9.1,?,51.5%,0.4%,4.6
Cc1ccc(CN2CCC(CO)(CC3CCCCO3)CC2)o1 (stereo unspecified),6.7%,-4.0,-4.5%,?,5.5%,0.4
Cc1cccc(N(C(=O)c2snc(C(N)=O)c2N)C(C(=O)NCC2CCCO2)c2ccc(N(C)C)cc2)c1C (stereo unspecified),2.8%,12.3,?,7.38µM*,-10.0%,-3.9
N#Cc1ccc(CN2CCC3(CC2)CCN(C(=O)c2cnccn2)CC3)cc1,/,/,/,/,-2.3%,/
O=C1C=CC(=O)c2c(O)cccc21,/,-3.7,/,/,?,-4.3
COC(=O)c1cccc(-n2c(CCC(=O)O)ccc2-c2cccs2)c1,1.0%,49.3*,-2.2%,25.0%,11.1%,19.4*
CCn1cc(S(=O)(=O)NCCc2ccc(F)cc2)cn1,-5.5%,-14.3,21.3%,6.4%,/,10.6
CCOc1ccc(C2C(C(=O)OC)=CN(C(C)c3ccccc3)C=C2C(=O)OC)cc1 (stereo unspecified),3.3%,19.1,?,0.0%,-5.6%,-0.5
COc1ccc(NC(=S)NNc2ccc(C(=O)O)cc2)cc1,8.1%,37.7,49.9%,72.5%,/,42.3*
Cc1occc1C(=O)Nc1ccccc1C(=O)O,-88.0%,48.2,9.5%,126.2%,2.9%,20.1*
CC(C)(C)c1cc(CCC(=O)NNC(=O)c2ccncc2)cc(C(C)(C)C)c1O,/,/,-3.8%,24.3%,/,/
COc1cc(/C=N/NC(=S)NC2CC3C=CC2C3)cc(OC)c1OC (stereo unspecified),4.4%,-16.5,5.22µM*,2.94µM*,-13.4%,0.6
CC(C)c1ccc2c(c1)C1(NN=C(c3ccccc3)S1)C(=O)N2 (stereo unspecified),-8.8%,68.0*,3.29µM*,?,?,33.2*
Cc1ccc(S(=O)(=O)CCC(=O)OCC(=O)NCC(=O)Nc2c(C)cc(C)cc2C)cc1,/,/,-1.6%,4.1%,/,/
COc1cc(C(=O)NCC(c2ccco2)N2CCCC2)ccc1OCc1c(C)noc1C (stereo unspecified),-4.8%,-12.2,11.7µM*,?,-4.7%,-1.4
Cn1c2ccccc2c(=O)c2ccc(F)cc21,-103.5%,18.1,-24.6%,?,-1.4%,15.7*
COC(=O)c1ccc(NC(=O)Cc2ccc(C)cc2)cc1,-3.8%,26.1,/,42.1%,3.3%,8.7
SMILES,NS1 inh,Shiga toxin inh,Pf growth 48h,Pf growth 96h,FBPA Giardia inh,Cycloheximide cs
Cc1cccc(S(=O)(=O)Nc2ccc3c(c2)OCCO3)c1,3.9%,-8.0,9.8%,-10.2%,-2.0%,0.7
COc1cc(/C=C2\COC/C(=C\c3cc(OC)c(OC)c(OC)c3)C2=O)cc(OC)c1OC,0.1%,43.9*,0.37µM*,0.828µM*,-3.5%,27.9*
Cc1ccc(NC(=O)COC(=O)CNC(=O)c2ccco2)cc1,/,3.8,190.4%,53.8%,0.4%,-4.5
O=C(Nc1cccc(Cl)c1)Nc1nnc(CSCCOc2ccc(Cl)cc2)s1,0.1%,16.9,11.7µM*,?,-1.7%,8.5
Cc1cc(N)n(-c2ccc(C(=O)O)cc2)n1,4.8%,33.0,15.4%,?,-10.9%,18.1
COc1ccccc1C(N)=S,5.0%,10.0,12.8%,18.3%,-2.3%,-2.1
COC(=O)c1ccc(NN=Nc2ccc(C)cc2)cc1,-3.8%,46.9*,-31.2%,2.5%,-14.1%,59.4*
O=C(NCCCN1CCOCC1)C1CCN(S(=O)(=O)c2ccccc2)CC1,/,/,1.6%,22.5%,/,/
COc1ccc(-n2c(-c3ccc(C)cc3)nc3ccccc3c2=O)cc1,-3.6%,58.5*,0.0%,?,-7.7%,31.6*
COc1ccc(C(=O)Nc2ccccc2C(=O)Nc2ccncc2)cc1,-4.9%,58.1,10.4µM*,-6.5%,-3.0%,24.9*
CCOC(=O)c1c(NC(=O)c2ccoc2C)sc(C)c1C,-10.8%,-7.3,19.3%,/,0.4%,-2.0
Nc1ncnc2c1ncn2[C@@H]1O[C@H](COS(=O)(=O)O)[C@@H](O)[C@H]1O,/,/,13.1µM*,?,/,/
O=C(Nc1cccc(Cl)c1)Nc1nnc(CC2=CCCCC2)s1,-2.2%,-4.2,14.7µM*,?,0.6%,-1.9
COc1ccc(Oc2ccc(N/C=C/C(=O)C(C)(C)C)cc2)cc1,/,38.9*,-18.6%,-34.7%[1.15 µM],-9.3%,25.2*
Cc1ccccc1-n1c(SCC(=O)c2c(N)n(C)c(=O)n(C)c2=O)nc2sc3c(c2c1=O)CCCC3,20.2%,-1.2,3.7µM*,0.928µM*,-9.7%,-2.7
CCOc1ccc(C(=O)NCC(=O)NCC(c2ccccc2OC)N2CCCC2)cc1 (stereo unspecified),/,/,?,-2.5%,/,/
S=C(N/N=C/c1cccs1)NC1CC2CCC1C2 (stereo unspecified),-43.6%,46.5*,?,10.4µM*,11.5%,24.0*
CCSc1ccc(C(=O)Nc2cccc(C)n2)cc1[N+](=O)[O-],1.9%,22.8*,63.8%,2.3%,-1.9%,10.0*
O=C(Nc1nc(-c2ccc(Cl)cc2)cs1)C1CCCO1 (stereo unspecified),/,90.8*,82.1%,139.2%,-14.8%,36.1*
COc1ccc(CNN2CCCCC2C(=O)Nc2ccc(OC)c(OCC(C)C)c2)cc1OC (stereo unspecified),2.4%,-6.3,27.7%,14.7µM*,?,-0.8
CC(C)CNC(=S)N(Cc1ccco1)Cc1cc2cc3c(cc2[nH]c1=O)OCCO3,11.8%,-11.6,?,-3.8%,-0.3%,7.8
COc1cc(OC)c(-c2sc(Nc3ccccc3)n[n+]2-c2ccc(F)cc2)cc1OC,-6.9%,-5.3,10.9%,19.7%,-6.7%,-2.1
COc1ccc(NC(=O)N(Cc2cccnc2)Cc2ccccc2Cl)c(OC)c1,-121.0%,/,/,/,/,/
CCOC(=O)C1=C(COC(=O)CSc2ccc(C)cc2)NC(=O)NC1C (stereo unspecified),/,/,-12.3%,-7.3%,/,/
NC(=O)c1ccc(NC(=O)c2ccc(CN3CCOCC3)cc2)cc1,5.1%,-10.7,/,4.3%,3.2%,-1.6
